# In PubChem BioAssay AID1159580 (chemical genetic matrix, 2015):
# Values joined by “and” are separate entries in the source; they are usually repeats but may differ in a detail not shown here. Equal entries are not always repeated. Among all 5,500 compounds or so, about 2,000 (36%) were called active. Inconclusive results (about 18%) are left out. Some of the results follow. Values without a mark were called inactive. No stated cut-off is given here; in the data, active means normalized growth mostly below about 0.91 (no sharp cut-off); inconclusive means no clear call, values can overlap the other calls; inactive means mostly above about 0.92.
# Test: chemical genetic growth profiling, strain panel (AID 1159580);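 further: tested at 20 µM; growth read once vehicle control cultures reached saturation at 30 °C; 1 = growth at the plate median or of vehicle wells; lower values mean less growth of the strain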
# Settings: S. cerevisiae deletion strains, growth OD
compound,measurement,setting,value
OCCN1CCN(CCCN2c3ccccc3Sc3ccc(Cl)cc32)CC1,normalized growth,"locus YAL013W, strain DEP1, hits give low values",1.02 and 1.01
same,normalized growth,"locus YAL021C, strain ccr4, hits give low values",1
same,normalized growth,"locus YAL026C, strain drs2, hits give low values",0.674 (active)
same,normalized growth,"locus YAL030W, strain snc1, hits give low values",1.01
same,normalized growth,"locus YAL040C, strain CLN3, hits give low values",0.984
same,normalized growth,"locus YBL061C, strain skt5, hits give low values",0.996
same,normalized growth,"locus YBR009C, strain hhf1, hits give low values",0.998
same,normalized growth,"locus YBR021W, strain FUR4, hits give low values",0.988
same,normalized growth,"locus YBR023C, strain chs3, hits give low values",0.996
same,normalized growth,"locus YBR171W, strain sec66, hits give low values",1.01
same,normalized growth,"locus YBR229C, strain ROT2, hits give low values",1.01
same,normalized growth,"locus YBR231C, strain swc5, hits give low values",1
same,normalized growth,"locus YBR279W, strain paf1, hits give low values",0.998
same,normalized growth,"locus YCL011C, strain gbp2, hits give low values",0.997
same,normalized growth,"locus YCL016C, strain dcc1, hits give low values",0.994
same,normalized growth,"locus YCL029C, strain bik1, hits give low values",0.984
same,normalized growth,"locus YCL061C, strain MRC1 (second series), hits give low values",1.01
same,normalized growth,"locus YCL061C, strain MRC1, hits give low values",1
same,normalized growth,"locus YCL069W, strain vba3, hits give low values",1.01
same,normalized growth,"locus YCR088W, strain abp1, hits give low values",1.01
same,normalized growth,"locus YDL005C, strain med2, hits give low values",1.01
same,normalized growth,"locus YDL035C, strain GPR1, hits give low values",0.996
same,normalized growth,"locus YDL040C, strain nat1, hits give low values",1
same,normalized growth,"locus YDL074C, strain BRE1, hits give low values",0.955
same,normalized growth,"locus YDL101C, strain DUN1, hits give low values",1.01
same,normalized growth,"locus YDL134C, strain PPH21, hits give low values",1.02
same,normalized growth,"locus YDL185W, strain tfp1, hits give low values",0.996
same,normalized growth,"locus YDL192W, strain arf1, hits give low values",1.01
same,normalized growth,"locus YDR001C, strain nth1, hits give low values",1
same,normalized growth,"locus YDR069C, strain doa4, hits give low values",0.987
same,normalized growth,"locus YDR101C, strain arx1, hits give low values",0.959
same,normalized growth,"locus YDR137W, strain rgp1, hits give low values",1.33 [resistant] (active)
same,normalized growth,"locus YDR150W, strain NUM1, hits give low values",1.03
same,normalized growth,"locus YDR159W, strain sac3, hits give low values",1.01
same,normalized growth,"locus YDR162C, strain NBP2, hits give low values",1
same,normalized growth,"locus YDR195W, strain ref2",1.12
same,normalized growth,"locus YDR297W, strain sur2, hits give low values",0.997
same,normalized growth,"locus YDR318W, strain mcm21, hits give low values",0.966
same,normalized growth,"locus YDR334W, strain swr1, hits give low values",1
same,normalized growth,"locus YDR335W, strain msn5, hits give low values",1
same,normalized growth,"locus YDR363W, strain ESC2, hits give low values",0.995
same,normalized growth,"locus YDR388W, hits give low values",0.979
same,normalized growth,"locus YDR392W, strain spt3, hits give low values",0.998
same,normalized growth,"locus YDR502C, strain sam2, hits give low values",0.96
same,normalized growth,"locus YEL003W, strain gim4, hits give low values",0.988
same,normalized growth,"locus YEL037C, strain rad23, hits give low values",1
same,normalized growth,"locus YEL061C, strain CIN8 (second series), hits give low values",1
same,normalized growth,"locus YEL061C, strain CIN8, hits give low values",1.01
same,normalized growth,"locus YER002W, strain NOP16, hits give low values",1.04
same,normalized growth,"locus YER015W, strain faa2, hits give low values",1
same,normalized growth,"locus YER016W, strain bim1, hits give low values",1
same,normalized growth,"locus YER110C, hits give low values",0.998
same,normalized growth,"locus YER111C, strain swi4, hits give low values",1
same,normalized growth,"locus YER155C, strain BEM2 (second series), hits give low values",0.971
same,normalized growth,"locus YER155C, strain BEM2, hits give low values",1.03
same,normalized growth,"locus YER167W, strain BCK2, hits give low values",1.01
same,normalized growth,"locus YFR010W, strain ubp6, hits give low values",0.976
same,normalized growth,"locus YGL078C, strain dbp3, hits give low values",0.994
same,normalized growth,"locus YGL086W, strain mad1, hits give low values",0.993
same,normalized growth,"locus YGL167C, strain pmr1, hits give low values",0.989
same,normalized growth,"locus YGL173C, strain kem1, hits give low values",0.972
same,normalized growth,"locus YGL227W, strain vid30, hits give low values",1.01
same,normalized growth,"locus YGL240W, strain doc1, hits give low values",1.04
same,normalized growth,"locus YGL248W, strain PDE1, hits give low values",1.02
same,normalized growth,"locus YGL253W, strain hxk2, hits give low values",0.997
same,normalized growth,"locus YGR078C, strain PAC10, hits give low values",0.997 and 0.999
same,normalized growth,"locus YGR135W, strain pre9, hits give low values",0.958
same,normalized growth,"locus YGR229C, strain SMI1, hits give low values",0.958
same,normalized growth,"locus YGR252W, strain gcn5, hits give low values",0.931
same,normalized growth,"locus YHR013C, strain ard1, hits give low values",0.995
same,normalized growth,"locus YHR027C, strain rpn1, hits give low values",0.988
same,normalized growth,"locus YHR030C, strain SLT2, hits give low values",1.02 and 0.987
same,normalized growth,"locus YHR079C, strain IRE1 (second series), hits give low values",0.984
same,normalized growth,"locus YHR079C, strain IRE1, hits give low values",0.993
same,normalized growth,"locus YHR094C, strain hxt1, hits give low values",0.992
same,normalized growth,"locus YHR129C, strain ARP1, hits give low values",1.01
same,normalized growth,"locus YHR142W, strain chs7, hits give low values",1.01
same,normalized growth,"locus YHR200W, strain rpn10, hits give low values",0.986
same,normalized growth,"locus YIL066C, strain RNR3, hits give low values",0.998
same,normalized growth,"locus YIL073C, strain SPO22, hits give low values",1.01
same,normalized growth,"locus YIL125W, strain kgd1, hits give low values",0.991
same,normalized growth,"locus YIR030C, strain dcg1, hits give low values",0.997
same,normalized growth,"locus YJL092W, strain hpr5, hits give low values",1
same,normalized growth,"locus YJL095W, strain BCK1 (second series), hits give low values",1
same,normalized growth,"locus YJL095W, strain BCK1, hits give low values",0.977 and 0.981
same,normalized growth,"locus YJL115W, strain asf1, hits give low values",1
same,normalized growth,"locus YJL129C, strain trk1, hits give low values",1.01
same,normalized growth,"locus YJL134W, strain LCB3, hits give low values",1.01
same,normalized growth,"locus YJL154C, strain vps35, hits give low values",1.01
same,normalized growth,"locus YJL164C, strain tpk1, hits give low values",0.988
same,normalized growth,"locus YJL166W, strain qcr8, hits give low values",1.01
same,normalized growth,"locus YJL168C, strain set2, hits give low values",0.991
same,normalized growth,"locus YJL187C, strain SWE1 (second series), hits give low values",1
same,normalized growth,"locus YJL187C, strain SWE1, hits give low values",1
same,normalized growth,"locus YJR043C, strain POL32, hits give low values",1.02
same,normalized growth,"locus YJR066W, strain TOR1, hits give low values",0.954
